Bioassay records: PubChem BioAssay, National Center for Advancing Translational Sciences (NCATS)
Compounds with a hit are over-represented: about 0.41% of the library has one in this group of screens.
GAA inhib – inhibitors of human lysosomal alpha-glucosidase | purified human GAA, 4-MU-alpha-glucoside fluorescence | 0.005% of 200,000 active | Potency, µM (titrated, usually from 76.9 µM), usual class: inhibitors
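Human alpha-glucosidase, 4 nM, pre-mixed with test compounds before 400 uM 4-methylumbelliferyl substrate; 20 min room temperature at pH 5.0. Fluorescence read after pH 10 stop; AC50 values from Hill-equation fits.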
GLA spleen mod – inhibitors or activators of human alpha-galactosidase in spleen homogenate; human spleen homogenate, 4MU-alpha-Gal fluorescence, 40 min; Potency, µM (doses to about 80 µM), most hits filed as inhibitors; 0.008% of 240,000 active; AID 2107
Target sequence (P06280 32-429 limits assumed): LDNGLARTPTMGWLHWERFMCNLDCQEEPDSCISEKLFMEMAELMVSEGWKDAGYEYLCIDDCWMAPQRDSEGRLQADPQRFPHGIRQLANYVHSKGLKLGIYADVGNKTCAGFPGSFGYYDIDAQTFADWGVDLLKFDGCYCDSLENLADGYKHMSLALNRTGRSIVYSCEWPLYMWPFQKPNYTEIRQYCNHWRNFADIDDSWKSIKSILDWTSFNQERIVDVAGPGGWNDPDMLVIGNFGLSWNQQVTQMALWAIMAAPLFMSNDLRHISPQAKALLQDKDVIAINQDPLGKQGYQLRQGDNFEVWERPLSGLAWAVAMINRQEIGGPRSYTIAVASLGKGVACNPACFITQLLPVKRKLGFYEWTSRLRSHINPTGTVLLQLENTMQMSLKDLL
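Human spleen homogenate (1 ug) as enzyme source, 4-methylumbelliferyl-alpha-D-galactopyranoside 1 mM final, citrate/phosphate pH 5.0 with 0.01% Tween-20. Compounds 40 min at 37C, NaOH/glycine stop; fluorescence Ex 365/Em 440, Hill-fit AC50.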
N370S GC mod – N370S glucocerebrosidase modulation, Gaucher chaperone candidate; 0.092% of 330,000 active; P04062; N370S GC spleen homogenate, 4MU-glucoside fluorescence; Potency, µM (doses to about 59.4 µM), hits mostly inhibitors; AID 2101
GLA inh pH 4.5 – alpha-galactosidase A (human) inhibition, pH 4.5; purified enzyme, 4-MU-alpha-Gal fluorescence, pH 4.5; activity change, negative = inhibition, % at 105 µM; 230,000 tested, under 10 active; AID 1467
GAA glycogen mod – GAA glycogen-cleavage inhibition or activation; Potency, µM (titrated, usually from 76.4 µM), hits mostly inhibitors; recombinant GAA, glycogen substrate, Amplex Red glucose oxidase fluorescence; 0.38% of 300,000 active;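 note: the screen sought inhibitors and activators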
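qHTS, 1536-well; enzyme 4 nM final; cpd up to 77 uM; substrate bovine liver glycogen 30 ug; 50 mM citrate/phosphate pH 5.0, 0.01% Tween-20; 37 C, 40 min; Amplex Red detection 45 min RT; Hill fit → AC50.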
GAA spleen mod – inhibits or activates alpha-glucosidase in human spleen homogenate | P10253 | human spleen homogenate, 4-MU-alpha-glucoside fluorescence | Potency, µM (titrated, usually from 79.9 µM), hits mostly inhibitors | 0.006% of 240,000 active | AID 2112
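Enzyme source: human spleen homogenate, 1 ug/well. Buffer 50 mM citric acid/K phosphate pH 5.0, 0.01% Tween-20. 4-MU-alpha-glucoside 1 mM; 37 C x 40 min; NaOH/glycine stop; fluorescence.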
Of the large screens only hits and unclear results are named; the others gave an inactive call. Calls come from the whole dose curve; as a rule, active = well fitted curve in the direction sought with a large enough effect; inconclusive = small, poorly fitted or top-dose-only effect, or another doubt; inactive = no such curve, though single readings can be large; an effect the other way counts as inactive or inconclusive.

Nc1nc(N2CCN(C(c3ccccc3)c3ccccc3)CC2)n[nH]1	GAA glycogen mod inconclusive
FC(F)(F)c1cccc(NC(=S)NNC(=S)NCc2ccccc2)c1	GAA inhib inconclusive, GAA glycogen mod 12µM
CN1c2ccccc2C(C)(C)C12C=Nc1c(ccc3ccccc13)O2 (stereo unspecified)	none
CCOC(=O)c1c(OCC)[nH]c2c1cc(O)c1ccccc12	N370S GC mod inconclusive, GAA glycogen mod 25µM
CCOc1ccc(N(CC(=O)Nc2ccc(OC)cc2)S(=O)(=O)c2c(C)[nH]c(=O)[nH]c2=O)cc1	N370S GC mod inconclusive
Cc1ccc(Cl)cc1N1CCN(S(=O)(=O)c2ccc3[nH]c(=O)ccc3c2)CC1	none (no result: GAA inhib, GLA spleen mod, GLA inh pH 4.5, GAA spleen mod)
CCNC(=S)Nc1ccc(N2CCCCC2)cc1	GAA glycogen mod inconclusive
COc1cccc(C(=O)/C=C/Nc2cc(C)ccc2O)c1	GAA glycogen mod 28µM
CCOc1ccc(-c2cc3nc(C4CCN(C(=O)OC(C)(C)C)CC4)c(C(=O)Nc4ccc(C)cc4C)cn3n2)cc1	GAA glycogen mod 35µM (no result: GAA inhib, GLA spleen mod, N370S GC mod, GLA inh pH 4.5, GAA spleen mod)
COc1ccc(Nc2nc(C)c(-c3ccccc3)s2)cc1	GAA glycogen mod 14µM
COc1cc(/C=N/NC(=O)c2cn(-c3cccc(C)n3)cn2)ccc1O	GAA glycogen mod 25µM
COc1cc(/C=C2/NC(=O)N(Cc3ccccc3F)C2=O)ccc1Oc1ccc([N+](=O)[O-])cn1	none
O=C(CNC(=S)N(CCCN1CCOCC1)Cc1cccs1)NC1CCCCCCC1	N370S GC mod 4µM
CC(C)CC(=O)NC(NC(=S)Nc1sc2c(c1C#N)CCCC2)C(Cl)(Cl)Cl (stereo unspecified)	GAA glycogen mod 28µM
COc1ccc(Br)cc1/C=N/N1C(=O)CSC1=S	none (no result: GAA inhib, GLA spleen mod, GLA inh pH 4.5, GAA spleen mod)
CC(C)NCC(O)Cn1c2c(c3ccccc31)CCc1c-2cnn1-c1ccccc1 (stereo unspecified)	GAA glycogen mod 31µM
CCOC(=O)c1[nH]c2ccc(OC)cc2c1NS(=O)(=O)c1ccc(Cl)s1	none
CC[C@H](C)[C@H](NC(=O)[C@H](Cc1ccc(O)cc1)NC(=O)[C@H](Cc1cnc[nH]1)NC(=O)[C@H](CCCNC(=N)N)NC(=O)[C@H](CC(C)C)NC(=O)[C@H](C)NC(=O)[C@H](CO)NC(=O)[C@H](Cc1ccc(O)cc1)NC(=O)[C@H](Cc1ccc(O)cc1)NC(=O)[C@H](CCCNC(=N)N)NC(=O)[C@H](C)NC(=O)[C@H](CC(C)C)NC(=O)[C@H](CC(=O)O)NC(=O)[C@H](CCC(=O)O)NC(=O)[C@H](C)NC(=O)[C@@H]1CCCN1C(=O)[C@H](C)NC(=O)[C@H](CC(=O)O)NC(=O)[C@H](CCC(=O)O)NC(=O)CNC(=O)[C@@H]1CCCN1C(=O)[C@H](CC(N)=O)NC(=O)[C@H](CC(=O)O)NC(=O)[C@@H]1CCCN1C(=O)[C@H](CCCCN)NC(=O)[C@H](CO)NC(=O)[C@@H]1CCCN1C(=O)[C@@H](N)Cc1ccc(O)cc1)C(=O)N[C@@H](CC(N)=O)C(=O)N[C@@H](CC(C)C)C(=O)N[C@H](C(=O)N[C@H](C(=O)N[C@@H](CCCNC(=N)N)C(=O)N[C@@H](CCC(N)=O)C(=O)N[C@@H](CCCNC(=N)N)C(=O)N[C@@H](Cc1ccc(O)cc1)C(N)=O)[C@@H](C)O)[C@@H](C)CC	none (no result: GAA inhib, GLA inh pH 4.5, GAA glycogen mod)
CCOc1ccc(N2Nc3n[nH]c(N)c3N2)cc1	GAA glycogen mod 22µM
CN1C(=O)/C(=C/c2ccc(O)c([N+](=O)[O-])c2)NC1=S	none
CSCC[C@H](NC(=O)[C@H](CCC(N)=O)NC(=O)[C@H](CCCCN)NC(=O)[C@H](CCCNC(=N)N)NC(=O)[C@H](Cc1ccc(O)cc1)NC(=O)[C@H](CCCNC(=N)N)NC(=O)[C@H](CO)NC(=O)[C@H](Cc1ccc(O)cc1)NC(=O)[C@H](CO)NC(=O)[C@H](CC(=O)O)NC(=O)[C@@H](NC(=O)[C@@H](N)Cc1ccccc1)[C@@H](C)O)C(=O)N[C@@H](C)C(=O)N[C@H](C(=O)N[C@@H](CCCCN)C(=O)N[C@@H](CCCCN)C(=O)N[C@@H](Cc1ccc(O)cc1)C(=O)N[C@@H](CC(C)C)C(=O)N[C@@H](C)C(=O)N[C@@H](C)C(=O)N[C@H](C(=O)N[C@@H](CC(C)C)C(=O)NCC(=O)N[C@@H](CCCCN)C(=O)N[C@@H](CCCNC(=N)N)C(=O)N[C@@H](Cc1ccc(O)cc1)C(=O)N[C@@H](CCCCN)C(=O)N[C@@H](CCC(N)=O)C(=O)N[C@@H](CCCNC(=N)N)C(=O)N[C@H](C(=O)N[C@@H](CCCCN)C(=O)N[C@@H](CC(N)=O)C(=O)N[C@@H](CCCCN)C(N)=O)C(C)C)C(C)C)C(C)C	none (no result: GAA inhib, GLA inh pH 4.5, GAA glycogen mod)
FC(F)(F)c1cccc(NC(=S)NCc2ccccn2)c1	none
CC(C)(C)C(=O)Nc1sc(-c2ccccc2)cc1C(=O)O	none (no result: GAA inhib)
